From the supplement of paper PMC6555819

Tests used:
Assay in all cases: PBM binding z-score (relative to random genomic background probes); higher = stronger binding; sequences stand for … in GC…GCGATTGACAGCGTAGAATGAAGG
[1] = system: FXR:RXRa (NR concentration 270 nM, RXRa partner concentration 90 nM)
Outline: (§1)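 The probes on custom Agilent 4×180K protein-binding microarrays were double-stranded, with 34-nt variable regions bearing direct-repeat seeds, single-nucleotide variants, half-site ablations and random human genomic background sequences. Incubation lasted 1 h with ligand-free nuclear receptor dimers in PBS pH 7.4, 2% milk, 0.02% Triton X-100, 1 mM DTT, 0.2 mg/mL BSA and 0.4 mg/ml salmon testes DNA. Antibodies against each partner (one per run) detected bound dimers, and fluorescence scans were regression-normalized. Binding z-scores take the random background probes as reference.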

[2] = system: LXRa:RXRa (NR concentration 270 nM, RXRa partner concentration 90 nM)
Outline: as §1

[3] = system: LXRa homodimer (NR concentration 270 nM)
Outline: as §1

[4] = system: LXRb:RXRa (NR concentration 270 nM, RXRa partner concentration 90 nM)
Outline: as §1

[5] = system: LXRb homodimer (NR concentration 270 nM)
Outline: as §1

[6] = system: PPARa:RXRa (NR concentration 270 nM, RXRa partner concentration 90 nM)
Outline: as §1

[7] = system: PPARg:RXRa (NR concentration 180 nM, RXRa partner concentration 90 nM)
Outline: as §1

[8] = system: PPARg:RXRa 270nM:90nM, anti-RXR (NR concentration 270 nM, RXRa partner concentration 90 nM)
Outline: as §1

[9] = system: PPARg:RXRa 30nM:10nM, anti-RXR (NR concentration 30 nM, RXRa partner concentration 10 nM)
Outline: as §1

[10] = system: PPARg:RXRa 90nM:30nM, anti-RXR (NR concentration 90 nM, RXRa partner concentration 30 nM)
Outline: as §1

[11] = system: PPARg:RXRa DBDmut IVT, anti-RXR (DBD mutation: RXRa K156A/R161A, NR concentration 270 nM, RXRa partner concentration 90 nM)
Outline: as §1

[12] = system: PPARg:RXRa IVT, anti-PPARg (NR concentration 270 nM, RXRa partner concentration 90 nM)
Outline: as §1

[13] = system: PPARg DBDmut:RXRa IVT, anti-PPARg (DBD mutation: PPARg1 K132A/R137A, NR concentration 270 nM, RXRa partner concentration 90 nM)
Outline: as §1

[14] = system: PPARg DBDmut IVT, anti-PPARg (DBD mutation: PPARg1 K132A/R137A, NR concentration 270 nM)
Outline: as §1

[15] = system: PPARg homodimer (NR concentration 180 nM)
Outline: as §1

[16] = system: PXR:RXRa (NR concentration 270 nM, RXRa partner concentration 90 nM)
Outline: as §1

[17] = system: PXR homodimer (NR concentration 270 nM)
Outline: as §1

[18] = system: RARa:RXR (NR concentration 270 nM, RXRa partner concentration 90 nM)
Outline: as §1

[19] = system: RARa homodimer (NR concentration 270 nM)
Outline: as §1

[20] = system: RARb:RXRa (NR concentration 270 nM, RXRa partner concentration 90 nM)
Outline: as §1

Sequence	PBM binding z-score [1]	PBM binding z-score [2]	PBM binding z-score [3]	PBM binding z-score [4]	PBM binding z-score [5]	PBM binding z-score [6]	PBM binding z-score [7]	PBM binding z-score [8]	PBM binding z-score [9]	PBM binding z-score [10]	PBM binding z-score [11]	PBM binding z-score [12]	PBM binding z-score [13]	PBM binding z-score [14]	PBM binding z-score [15]	PBM binding z-score [16]	PBM binding z-score [17]	PBM binding z-score [18]	PBM binding z-score [19]	PBM binding z-score [20]
CCGAGCAGGCCAATCTGGGTCACTCAAGGCTTGA	1.11	1.16	-0.65	0.371	-1.25	2.65	2.05	2.12	-0.249	1.21	3.97	4.58	-1.06	-1.1	0.368	0.937	-0.646	1.17	-1.1	1.77
CCTTACGGGTCACTCCAGTTTATAGCATCGGAGT	5.02	6.61	0.838	3.77	-0.0101	4.4	3.25	3.3	1.11	2.27	2.98	3.39	0.913	0.686	2.32	6.04	1.06	3.6	0.603	3.74
CCTCGGAGGACCACAGGAGGTCAGAGCTGCCAGA	0.729	1.79	0.525	1.3	-0.715	1.97	0.00464	0.0668	-0.599	-0.575	-0.849	-0.16	-0.752	-1.46	1.3	2.22	0.21	2.45	0.245	2.18
GCGACTGGGGCATCAGCAGGTTACTATAACTTAA	0.0216	-0.0377	-0.448	0.689	-0.343	1.27	0.884	1.05	-0.238	0.594	4.13	3.05	-0.371	-0.562	-0.0326	-0.0216	-0.178	0.369	-0.337	0.825
GCTACAGGGTCAGCTAGAGGCCAGAGTATGGAAA	4.62	2.54	-0.26	2.36	-0.67	4.6	2.79	2.91	0.541	1.78	1.26	1.75	-0.627	-0.389	1.43	3.1	-0.36	4	-0.208	4.32
GTACCAAGGTGACTAGGTCGTTGATGAGTAGGCG	0.348	0.174	-0.398	-0.125	-1.01	1.59	1.89	1.69	0.141	0.756	1.99	3.81	0.227	-0.333	0.145	0.12	-0.403	0.639	0.0203	1.55
CGTCCAAGGTCAATGCTAGGTAAGTGAAAGCATT	5.28	4.48	0.161	3.61	0.552	5.13	3.69	4.15	0.806	2.86	2.99	3.27	0.401	-0.137	1.55	3.28	0.34	3.5	0.168	4.88
AGAATGAGGTTATTAAAATCAGGGAATTGCGGTC	1.11	1.04	0.0738	1.21	0.192	2.3	1.02	1.43	0.509	0.902	3.19	2.38	0.973	0.541	0.649	1.13	0.34	1.44	0.843	1.25
AATACAGGGTTACTAGGCCAGAGTAGGTACGAAT	0.737	1.26	0.201	1.17	0.122	3.39	4.79	4.22	1.52	3.29	2.82	4.59	1.84	1.12	1.19	0.457	0.173	0.852	0.718	1.38
ATTCGGAGGACAAAGGTCAGAGCTACGCCAGTGA	4.05	4.26	1.79	3.52	0.763	4.9	7.69	6.94	7.1	7.23	0.417	3.74	0.302	-0.48	3.33	3.99	0.477	4.9	0.808	4.39
GACACAGGGTCAAGGCCAGAGTACGCGTATTGAT	6.96	4.02	-0.483	3.38	-0.662	5.47	5.53	5.57	1.65	4.01	2.25	3.61	0.42	-0.363	1.5	3.91	0.315	4.77	0.257	4.41
ATGTCTAGGTAAGACTCAGTTCAGTGAAGAACGC	-0.0311	0.274	0.049	-0.259	-0.00137	-0.0837	0.0566	0.15	-0.029	-0.0514	0.955	0.996	0.297	0.538	0.433	0.668	1.4	-0.0923	0.712	0.132
GGAACGAGGGCAAGTTTATAGCAGAGTTTGATGG	0.688	0.332	-0.039	0.229	-0.306	1.61	1.24	0.978	0.337	0.307	3.91	2.81	0.157	-0.37	0.767	1.13	1.44	0.25	-0.0736	2.6
AGAATGAAGTTATTAAGATCAGGGAATTGCGGTC	-0.377	-0.535	-0.241	-0.514	-0.42	-0.386	0.173	-0.222	0.106	0.114	-0.0627	-0.0866	0.409	0.313	0.538	-0.219	0.044	0.183	0.224	-0.286
GGAACGAGGGCAAGTTGATCGCAGAGTTTGATGG	0.747	0.257	-0.518	0.128	-0.392	1.6	0.859	0.878	-0.211	0.517	3.49	2.88	0.162	-0.887	-0.254	0.576	-0.0478	0.607	-0.361	2.51
TCATATAGGTAAAAGGAGAAAGTCGGTGTGGTAA	1.15	0.966	-0.0649	0.573	-0.239	2.06	2.92	4.79	4.87	5.01	4.08	2.11	0.507	0.375	0.959	0.415	0.686	0.571	1.29	0.195
TCTTGTAGATCAATAGAGGTTAAGAAGGTGCGCT	0.831	2.82	0.464	1.44	-0.193	2	0.18	1.52	2.75	1.95	1.45	0.982	-0.0465	0.519	0.274	2.12	-0.00143	1.94	0.262	0.921
CCTACTGGGCCATTCAGAGGTAATTGATCATATG	-0.331	-0.32	-0.381	-0.312	-0.992	0.524	0.262	0.25	-0.481	-0.189	3.91	3.26	-0.325	-0.711	-0.319	-0.537	-0.389	-0.179	-0.252	0.178
ACTAGTTGGTCAGCTTAGGTCACACACAATTCGG	1.75	1.6	1.42	1.82	0.877	1.97	1.07	1.05	0.166	0.931	1.43	1.87	0.8	0.659	1.88	2.67	0.251	2.57	1.13	2.65
CGTCCTAGGTCAATGCTAGGTCAGTGAAAGCATT	3.74	3.83	1.98	2.38	0.076	3.34	1.92	2.52	0.255	1.31	3.18	3.31	-0.391	-0.333	2.76	2.57	-0.195	4.13	-0.0967	4.06
CCTTACGGCTCACGAGGTTATAGCACGACGAGCG	0.307	0.723	0.155	0.376	-0.33	0.625	0.887	0.128	-0.0191	0.0892	-0.0471	-0.209	-0.288	0.282	0.161	0.289	0.226	0.918	0.403	0.347
AGAATGAGGTTATACGTAGACCAGGGAAGAAAGT	2.15	1.62	-0.0461	1.41	-0.0466	3.11	1.74	1.98	0.485	1.29	4.22	2.41	0.544	0.658	0.197	0.906	0.447	1.48	0.232	1.43
CCTAGCAGACCAGGGTCACTCAAGCATTTCGCTT	2.1	1.88	-0.131	2.25	-0.581	3.23	0.556	1.21	-0.525	0.444	-0.221	0.416	-0.792	-1.1	0.914	2.63	-0.0947	3.3	-0.0324	2.32
CCAGACAGGTGAAAGGTAACTCGGTCTGGTACGC	0.495	0.577	-0.368	0.702	-0.561	3.46	5.96	5.52	4.56	6.21	2.3	2.9	-0.38	-1.24	0.981	0.75	-0.111	1.77	0.392	1.2
CAATCTAGGTCACCGGAAGGTCAAAGTCCGCATG	6.51	6.15	6.06	5.42	1.92	6.32	10	7.96	6.12	8.12	8.34	8.62	2.22	1.39	7.89	5.96	2.44	7.4	3.19	5.41
GCTATTAGTCGAAAGGGCAACCGAATGATTCTCG	0.296	0.236	0.214	0.479	-0.262	1.74	2.25	4.04	2.32	3.76	0.549	0.458	0.65	0.0546	0.852	0.446	-0.0421	0.942	0.125	2.07
GCGACGGGGGCAAAGCAGGTTACCATAAGGTTGG	3.46	4.5	0.414	4.42	5.27	4	1.96	3.58	1.84	3.04	2.39	4.59	4.08	8.05	1.37	3.8	1.1	2.78	0.26	2.88
TCTGCTAGGTCAGTTGGTCAGCTAGCGAGCTGCC	0.851	0.628	-0.728	0.453	0.185	1.25	0.0409	1.64	1.21	1.31	2.78	3.15	-0.34	-0.0427	-0.0101	0.114	-0.917	0.452	-1.22	3.38
TGATTGAGGTTATAAGATCAGGGAACGTTGCAAA	1.58	1.48	-0.174	1.21	-0.195	2.46	0.965	1.78	0.689	1.56	0.431	1.59	0.391	0.349	0.564	0.896	-0.0809	1.5	0.232	1.19
